{"source": "the supplement of paper PMC8728848", "test_in_all_cases": "glycan array binding signal (z-score within array); higher = stronger binding", "details_in_all_cases": "glycan notation: IUPAC condensed, linker removed", "key": {"[1]": {"target": "Fuc(a1-2)Gal(b1-4)GlcNAc(b1-3)Gal(b1-4)GlcNAc(b1-3)Gal(b1-4)GlcNAc", "how_it_was_run": "(§1)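 Glycan array data were curated from 3228 arrays in the Consortium for Functional Glycomics database and kept only where the protein sequence was available. Glycan names were converted to IUPAC-condensed notation, and columns mapping to the same glycan were averaged. The binding signal is a within-array Z-score, averaged across arrays of the same protein sequence at different concentrations or buffers and across linkers. Negative Z-scores can be read as non-binding.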"}, "Fuc(a1-2)GlcNAc": {"target": "Fuc(a1-2)GlcNAc", "how_it_was_run": "as §1"}, "Fuc(b1-3)GlcNAc": {"target": "Fuc(b1-3)GlcNAc", "how_it_was_run": "as §1"}, "Gal(a1-3)GalNAc": {"target": "Gal(a1-3)GalNAc", "how_it_was_run": "as §1"}, "Gal(a1-4)Gal(b1-4)Glc": {"target": "Gal(a1-4)Gal(b1-4)Glc", "how_it_was_run": "as §1"}, "[2]": {"target": "Gal(b1-3)[GlcNAc(b1-6)]GalNAc", "how_it_was_run": "as §1"}, "[3]": {"target": "Gal(b1-4)GlcNAc(b1-6)[Gal(b1-3)]GalNAc", "how_it_was_run": "as §1"}, "GalNAc(b1-3)GalNAc": {"target": "GalNAc(b1-3)GalNAc", "how_it_was_run": "as §1"}, "GlcNAc(b1-3)Gal(b1-4)Glc": {"target": "GlcNAc(b1-3)Gal(b1-4)Glc", "how_it_was_run": "as §1"}, "[4]": {"target": "GlcNAc(b1-3)[GlcNAc(b1-6)]GlcNAc(b1-4)GlcNAc", "how_it_was_run": "as §1"}, "[5]": {"target": "GlcNAc(b1-4)GlcNAc(b1-4)GlcNAc", "how_it_was_run": "as §1"}, "Man(a1-2)Man(a1-3)Man": {"target": "Man(a1-2)Man(a1-3)Man", "how_it_was_run": "as §1"}, "[6]": {"target": "Neu5Ac(a2-3)Gal(b1-3)[Fuc(a1-4)]GlcNAc(b1-3)Gal(b1-4)[Fuc(a1-3)]GlcNAc", "how_it_was_run": "as §1"}, "[7]": {"target": "Neu5Ac(a2-3)[Neu5Ac(a2-6)]GalNAc", "how_it_was_run": "as §1"}}, "note": "About 410 targets per protein were measured; listed, in parts, are those with the strongest signals and a random draw of the rest."}
{"binder": "F17eG (Escherichia coli), Q9RH92 (protein) MTNFYKVFLAVFILVCCNISHAAVSFIGSTENDVGPSQSSYSRTHAMDNLPFVYNTGYNIGYQNANVWRISGGFCVGLDGKVDLPVVGSLDGQSIYGLTEEVGLLIWMGDTNYSRGTAMSGNSWENVFSGWCVGNYVSTQGLSVHVRPVILKRNSSAQYSVQKTSIGSIRMRPYNGSSAGSVQTTVNFSLNPFTLNDTVTSCRLLTPSAVNVSLAAISAGQLPSSGDEVVAGTTSLKLQCDAGVTVWATLTDATTPSNRSDILTLTGASTATGVGLRIYKNTDSTPLKFGPDSPVKGNENQWQLSTGTETSPSVRLYVKYVNTGEGINPGTVNGISTFTFSYQ", "values": [{"measurement": "glycan array binding signal (z-score)", "setting": "[1]", "result": -0.298}, {"measurement": "glycan array binding signal (z-score)", "setting": "Fuc(a1-2)GlcNAc", "result": -0.176}, {"measurement": "glycan array binding signal (z-score)", "setting": "Fuc(b1-3)GlcNAc", "result": -0.315}, {"measurement": "glycan array binding signal (z-score)", "setting": "Gal(a1-3)GalNAc", "result": -0.302}, {"measurement": "glycan array binding signal (z-score)", "setting": "Gal(a1-4)Gal(b1-4)Glc", "result": -0.293}, {"measurement": "glycan array binding signal (z-score)", "setting": "[2]", "result": 4.13}, {"measurement": "glycan array binding signal (z-score)", "setting": "[3]", "result": -0.31}, {"measurement": "glycan array binding signal (z-score)", "setting": "GalNAc(b1-3)GalNAc", "result": 4.3}, {"measurement": "glycan array binding signal (z-score)", "setting": "GlcNAc(b1-3)Gal(b1-4)Glc", "result": 4.59}, {"measurement": "glycan array binding signal (z-score)", "setting": "[4]", "result": 4.3}, {"measurement": "glycan array binding signal (z-score)", "setting": "[5]", "result": 0.197}, {"measurement": "glycan array binding signal (z-score)", "setting": "Man(a1-2)Man(a1-3)Man", "result": -0.302}, {"measurement": "glycan array binding signal (z-score)", "setting": "[6]", "result": -0.097}, {"measurement": "glycan array binding signal (z-score)", "setting": "[7]", "result": -0.208}]}
